PubChem BioAssay (NCI)
This is part of a sample that, as a whole, favours compounds with a hit. Of some 83,000 tested, about 20% had one in any assay.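 Percent growth is the endpoint: 0 to 100 indicates growth inhibition (40 means 60% inhibition), 0 means no net growth, and negative values indicate cell death.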 Calls of active or inactive are those of the source. The calls were made as follows: active = growth percent below 10; inactive = the rest.

system: NCI-H23 lung; assay: NCI-60 one-dose screen, 48 h (100 = growth as untreated, 0 = no growth, -100 = all killed); settings: 10 µM unless noted

Compound | growth
O=c1c2ccccc2c2nccn2c2cc(Cl)ccc12 | 72.6% (inactive)
COC(=O)[C@H]1[C@H]2C[C@@H]3c4[nH]c5cc(OC)ccc5c4CCN3C[C@H]2C[C@@H](OC(=O)/C=C/c2cc(OC)c(OC)c(OC)c2)[C@@H]1OC | 93.5% (inactive)
COc1ccc(-c2c3c(N)nc(-c4ccncc4)nc3nc3c2c(C)nn3-c2ccccc2)cc1 | 59.9% (inactive)
Cc1cc(C)cc(S(=O)(=O)n2ccc(-c3ccc4c(c3)CCC(C)(C)O4)n2)c1 | 73.6% (inactive)
O=C1C(=O)/C(=C/c2ccccc2)CCCCCC/C1=C/c1ccccc1 | 42.3% (inactive)
c1ccc2c(-c3nc4ccccc4[nH]3)cccc2c1 | 44.2% (inactive)
C/C(=C\CCc1ccoc1)CC/C=C(\C)CCCC1COC(=O)C1 (stereo not drawn) | 106% (inactive)
N#CSCC1CC(O)(c2ccccc2)C(c2ccccc2)C(c2ccc(Cl)cc2)O1 (stereo not drawn) | -78.6% (active)
COc1ccc(NC(=O)[C@@H]2C[C@H]2c2ccccc2)c(C(N)=O)c1 | 91.3% (inactive)
COc1ccc(NS(=O)(=O)N2CCCCC2)cc1 | 106% (inactive)
COc1cccc(/C=C2\Cc3ccccc3C2=O)c1 | 106% (inactive)
CNCCCn1c2c(c3ccc(F)cc3c1=O)C(=O)c1cc(OC)cnc1-2 | -41.5% (active)
Cc1ccc(N/N=C(/C(=O)c2ccc(Cl)cc2)c2nc(C)cc(=O)[nH]2)cc1 | 111% (inactive)
CCCCCCCC[Si](OCC)(OCC)OCC | 98.2% (inactive)
CCC(=O)Nc1cc2c(cc1Cl)-c1ccccc1C2 | 89.1% (inactive)
COc1ccc2c(c1)c(CC(=O)[Se]C)c(C)n2C(=O)c1ccc(Cl)cc1 | 5.36% (active)
O=C(Nc1cccc(-n2cc(-c3ccncc3)c(-c3cc(O)cc(Cl)c3)n2)c1)Nc1ccc(Cl)c(Cl)c1 | -20.5% (active)
CC(=O)c1ccc(NS(=O)(=O)c2ccc([N+](=O)[O-])cc2)cc1 | 105% (inactive)
O=C(C(=O)c1cc(Br)ccc1O)c1cc(Br)ccc1O | 19.8% (inactive)
O=C1NC(=O)/C(=C\c2ccco2)S1 | 101% (inactive)

Compound | growth
C/C(=C\CCc1ccoc1)CC/C=C(\C)CCCNc1ccc(F)cc1 | 100% (inactive)
COc1cc(C(=O)c2cc3c(cc2C)OCO3)cc(OC)c1OC | 28% (inactive)
CCOc1cc(/C=C/C(=O)CC(=O)/C=C/c2ccc(OC(=O)CNCCN(CC)CC)c(OCC)c2)ccc1OC(=O)CNCCN(CC)CC | -35.6% (active)
Cc1nn2c(/C=C3/C(=O)Nc4cc(Cl)ccc43)c(-c3ccccc3)nc2s1 | 34.9% (inactive)
O=C(c1ccccc1)C(CN1CCCCC1)c1ccccc1 (stereo not drawn) | 91.4% (inactive)
Cc1nn(-c2ccccc2)cc1/C=C1\SC(N2CCCCC2)=NC1=O | 104% (inactive)
CN(C)c1ncnc2c1ncn2C1CCCCO1 (stereo not drawn) | 101% (inactive)
CCOc1cc(/C=C/C(=O)C(C(=O)/C=C/c2ccc(OC(=O)CNc3nnc(C)s3)c(OCC)c2)C(=O)CNc2nnc(C)s2)ccc1OC(=O)CNc1nnc(C)s1 | -2.16% (active)
N#Cc1c(-c2ccccc2)cc(-c2ccccc2)n(CCCCCCC(=O)O)c1=O | 96.7% (inactive)
COc1ccc(C2=NN(C=O)C(c3cccc(Nc4ccnc5cc(Cl)ccc45)c3)C2)cc1 (stereo not drawn) | 23.5% (inactive)
COc1cc(/C=C/c2cc(/C=C/c3ccc(O)c(OC)c3)n(C(=O)Cc3ccccc3)n2)ccc1O | 1.94% (active)
O=C1c2cccc3c([N+](=O)[O-])ccc(c23)C(=O)N1CCCCl | -74.8% [100 µM] (active)
CCOC(=O)/C(=C/CC/C(C)=C/CC/C(C)=C/CCc1ccoc1)CC(=O)N1CCCCC1 | 66.4% (inactive)
Clc1ccc2nc(CI)c(CI)nc2c1 | 85.8% (inactive)
CNNc1ncnc2c1cnn2-c1ccc(S(N)(=O)=O)cc1 | 94.2% (inactive)
Nc1nc2c(c(=O)[nH]1)C1(C(=O)Nc3ccccc31)c1c(nc(N)[nH]c1=O)N2 | 106% (inactive)
Cc1[nH]cnc1/C=C1\SC(N2CCCCC2)=NC1=O | 101% (inactive)
COc1cccc(-c2nc3cc(NC(=O)c4ccc(Cl)c(C#N)c4)ccc3o2)c1 | -18.8% (active)
N#Cc1ccc(-c2csc(Nc3ccc4nc5n(c(=O)c4c3)CCC5)n2)cc1 | 105% (inactive)

system: NCI-H226 lung; assay: as above; settings: 10 µM unless noted

Compound | growth
O=c1c2ccccc2c2nccn2c2cc(Cl)ccc12 | 155% (inactive)
COC(=O)[C@H]1[C@H]2C[C@@H]3c4[nH]c5cc(OC)ccc5c4CCN3C[C@H]2C[C@@H](OC(=O)/C=C/c2cc(OC)c(OC)c(OC)c2)[C@@H]1OC | 101% (inactive)
COc1ccc(-c2c3c(N)nc(-c4ccncc4)nc3nc3c2c(C)nn3-c2ccccc2)cc1 | 74% (inactive)
Cc1cc(C)cc(S(=O)(=O)n2ccc(-c3ccc4c(c3)CCC(C)(C)O4)n2)c1 | 66.8% (inactive)
O=C1C(=O)/C(=C/c2ccccc2)CCCCCC/C1=C/c1ccccc1 | 101% (inactive)
c1ccc2c(-c3nc4ccccc4[nH]3)cccc2c1 | 79% (inactive)
C/C(=C\CCc1ccoc1)CC/C=C(\C)CCCC1COC(=O)C1 (stereo not drawn) | 104% (inactive)
N#CSCC1CC(O)(c2ccccc2)C(c2ccccc2)C(c2ccc(Cl)cc2)O1 (stereo not drawn) | 19.7% (inactive)
COc1ccc(NC(=O)[C@@H]2C[C@H]2c2ccccc2)c(C(N)=O)c1 | 101% (inactive)
COc1ccc(NS(=O)(=O)N2CCCCC2)cc1 | 96.2% (inactive)
COc1cccc(/C=C2\Cc3ccccc3C2=O)c1 | 107% (inactive)
CNCCCn1c2c(c3ccc(F)cc3c1=O)C(=O)c1cc(OC)cnc1-2 | -61.2% (active)
Cc1ccc(N/N=C(/C(=O)c2ccc(Cl)cc2)c2nc(C)cc(=O)[nH]2)cc1 | 107% (inactive)
CCCCCCCC[Si](OCC)(OCC)OCC | 96.1% (inactive)
CCC(=O)Nc1cc2c(cc1Cl)-c1ccccc1C2 | 81.7% (inactive)
COc1ccc2c(c1)c(CC(=O)[Se]C)c(C)n2C(=O)c1ccc(Cl)cc1 | -34% (active)
O=C(Nc1cccc(-n2cc(-c3ccncc3)c(-c3cc(O)cc(Cl)c3)n2)c1)Nc1ccc(Cl)c(Cl)c1 | 14.5% (inactive)
CC(=O)c1ccc(NS(=O)(=O)c2ccc([N+](=O)[O-])cc2)cc1 | 99.4% (inactive)
O=C(C(=O)c1cc(Br)ccc1O)c1cc(Br)ccc1O | 90.9% (inactive)
O=C1NC(=O)/C(=C\c2ccco2)S1 | 95.8% (inactive)

Compound | growth
C/C(=C\CCc1ccoc1)CC/C=C(\C)CCCNc1ccc(F)cc1 | 88.5% (inactive)
COc1cc(C(=O)c2cc3c(cc2C)OCO3)cc(OC)c1OC | 45.4% (inactive)
CCOc1cc(/C=C/C(=O)CC(=O)/C=C/c2ccc(OC(=O)CNCCN(CC)CC)c(OCC)c2)ccc1OC(=O)CNCCN(CC)CC | -41.3% (active)
Cc1nn2c(/C=C3/C(=O)Nc4cc(Cl)ccc43)c(-c3ccccc3)nc2s1 | 95.2% (inactive)
O=C(c1ccccc1)C(CN1CCCCC1)c1ccccc1 (stereo not drawn) | 91.6% (inactive)
Cc1nn(-c2ccccc2)cc1/C=C1\SC(N2CCCCC2)=NC1=O | 86.7% (inactive)
CN(C)c1ncnc2c1ncn2C1CCCCO1 (stereo not drawn) | 98.5% (inactive)
CCOc1cc(/C=C/C(=O)C(C(=O)/C=C/c2ccc(OC(=O)CNc3nnc(C)s3)c(OCC)c2)C(=O)CNc2nnc(C)s2)ccc1OC(=O)CNc1nnc(C)s1 | -14.8% (active)
N#Cc1c(-c2ccccc2)cc(-c2ccccc2)n(CCCCCCC(=O)O)c1=O | 93.1% (inactive)
COc1ccc(C2=NN(C=O)C(c3cccc(Nc4ccnc5cc(Cl)ccc45)c3)C2)cc1 (stereo not drawn) | 39.7% (inactive)
COc1cc(/C=C/c2cc(/C=C/c3ccc(O)c(OC)c3)n(C(=O)Cc3ccccc3)n2)ccc1O | 13.7% (inactive)
O=C1c2cccc3c([N+](=O)[O-])ccc(c23)C(=O)N1CCCCl | -54.1% [100 µM] (active)
CCOC(=O)/C(=C/CC/C(C)=C/CC/C(C)=C/CCc1ccoc1)CC(=O)N1CCCCC1 | 73% (inactive)
Clc1ccc2nc(CI)c(CI)nc2c1 | 56.4% (inactive)
CNNc1ncnc2c1cnn2-c1ccc(S(N)(=O)=O)cc1 | 91.3% (inactive)
Nc1nc2c(c(=O)[nH]1)C1(C(=O)Nc3ccccc31)c1c(nc(N)[nH]c1=O)N2 | 91.5% (inactive)
Cc1[nH]cnc1/C=C1\SC(N2CCCCC2)=NC1=O | 96.2% (inactive)
COc1cccc(-c2nc3cc(NC(=O)c4ccc(Cl)c(C#N)c4)ccc3o2)c1 | 76.1% (inactive)
N#Cc1ccc(-c2csc(Nc3ccc4nc5n(c(=O)c4c3)CCC5)n2)cc1 | 105% (inactive)
